Source: PubChem (National Center for Advancing Translational Sciences (NCATS))
An excerpt weighted towards active compounds, which were near 9.2% of everything screened.
ELG1 genotox: inducers of genotoxicity in HEK293T ELG1-luciferase cells; HEK293T ELG1-luciferase reporter, luminescence, 16 h; Potency, µM (series often up to 46 µM), inactives show at the top dose activity change, positive = activation, usual class: activators; 330,000 compounds, 1.3% hits; also: % of control where 0% means no effect; nearly all actives have a fitted effect of over 60% in size
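16 hr compound incubation (37 °C, 5% CO2) of HEK293T cells carrying luciferase-tagged ELG1; luciferase then measured by ONE-Glo luminescence after 30 min at RT.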
NPC1 prom act: NPC1 promoter activation. Huh7 NPC1 promoter luciferase reporter, 24 h. Potency, µM (highest dose often 9.22 µM), for inactives: top-dose activation, usual class: activators. 320,000 compounds, 2.4% hits. AID 485313; also: % of control where 0% means no effect; nearly all actives have a fitted effect of over 60% in size
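In 1536-well qHTS, Huh7 cells harboring an NPC1 promoter–luciferase construct received compound for 24 h; activation was quantified by luminescence following luciferase reagent addition.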
SMN2 splice up: enhancers of SMN2 splice variant expression. HEK293 SMN2-luciferase splicing reporter, luminescence, 30-36 h. Potency, µM (titrated, usually from 46.1 µM), inactives show at the top dose activity change, positive = activation, hits mostly activators. 210,000 compounds, 2.8% hits. AID 1458; also: % of control where 0% means no effect; nearly all actives have a fitted effect of over 55% in size
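qHTS luciferase splicing reporter: luminescence rises when SMN2 exon 7 is included in transfected HEK293 cells. Compound exposure lasted 30-36 h at 37C, with 4.5 mM final sodium butyrate as control, followed by a ONE-Glo read.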
FLuc modulator: firefly luciferase modulation, counter-screen for miR-21 project | P08659 | purified FLuc, Km substrates, luminescence inhibition | Potency, µM (top dose mostly 57.5 µM), inactives show at the highest dose activity change, negative = inhibition, usual class: inhibitors | 360,000 compounds, 6.9% hits;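 also: plate controls were vehicle for no effect and reference inhibitor for full effect; nearly all actives have a fitted effect of over 55% in size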
Target sequence (P08659 whole entry, looked up): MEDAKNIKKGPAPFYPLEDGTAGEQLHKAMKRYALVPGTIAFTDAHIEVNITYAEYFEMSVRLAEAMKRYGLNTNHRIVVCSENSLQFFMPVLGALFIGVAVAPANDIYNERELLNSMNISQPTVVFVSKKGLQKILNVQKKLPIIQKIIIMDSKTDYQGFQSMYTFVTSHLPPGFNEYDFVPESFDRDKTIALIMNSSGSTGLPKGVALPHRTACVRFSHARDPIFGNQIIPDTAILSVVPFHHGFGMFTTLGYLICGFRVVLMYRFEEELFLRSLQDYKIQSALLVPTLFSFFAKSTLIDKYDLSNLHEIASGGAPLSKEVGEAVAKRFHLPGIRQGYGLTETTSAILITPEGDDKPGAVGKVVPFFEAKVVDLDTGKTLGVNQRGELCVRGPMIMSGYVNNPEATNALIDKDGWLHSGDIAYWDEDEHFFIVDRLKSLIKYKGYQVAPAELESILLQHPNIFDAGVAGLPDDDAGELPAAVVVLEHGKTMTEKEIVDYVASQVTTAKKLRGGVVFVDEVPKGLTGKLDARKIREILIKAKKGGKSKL
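Purified P. pyralis luciferase, 10 nM final, with Km-level 10 uM D-luciferin and 10 uM ATP in 50 mM Tris acetate pH 7.5, 10 mM Mg acetate, 0.01% Tween-20, 0.05% BSA; 6-point qHTS titration about 60 µM downward; luminescence read.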
Rab9 promoter act: Rab9 promoter activation | Potency, µM (highest dose often 9.22 µM), for inactives: at the top dose activation, negative = inhibition, usual class: activators | 320,000 compounds, 2.8% hits | Huh7 Rab9 promoter-luciferase reporter, luminescence, 24 h; also: % of control where 0% means no effect; nearly all actives have a fitted effect of over 60% in size
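Huh7 reporter line, Rab9 promoter upstream of luciferase. Compound exposure 24 h at 37 °C in reduced-serum medium with 10% FBS. Read-out: luminescence.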
ELG1 DNA repair: blocks ELG1-dependent DNA repair in HEK293T cells; 330,000 compounds, 2.3% hits; Potency, µM (doses to about 46.1 µM), for the others: at the top dose activity change, negative = inhibition, most hits filed as inhibitors; HEK293T ELG1-luciferase reporter, luminescence, 16 h; DNA damage induced by 5-fluorouridine; AID 504467; also: % is scaled to controls: 0 for no effect and ±100 for the full control effect; nearly all actives have a fitted effect of over 55% in size
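Step one: seed 2,000 cells per well. Step two: pin-transfer compound or DMSO alongside 5-fluorouridine. Step three: incubate 16 hr, 37 °C, 5% CO2. Step four: add ONE-Glo, wait 30 min, read luminescence.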
Numbers without * were called inactive; [ ] = remark or other dose. Calls follow the shape of the dose curve; as a rule, active = well fitted curve in the direction sought with a large enough effect; inconclusive = small, poorly fitted or top-dose-only effect, or another doubt; inactive = no such curve, though single readings can be large; an effect the other way counts as inactive or inconclusive. Potency is read from the fitted curve at half-maximal effect.

What do the screens show for `Cc1ccc(Cl)cc1NC(=O)c1oc2ccc(S(=O)(=O)N3CCCCC3)cc2c1C`?
FLuc modulator: -3%

Results for COc1ccc(NC(=O)c2cccs2)cc1OC ?
ELG1 genotox: 23µM*; NPC1 prom act: 20%; FLuc modulator: inconclusive; Rab9 promoter act: 24%; ELG1 DNA repair: inconclusive

How did COc1ccc(NC(=O)c2cc(-c3ccc(F)cc3)no2)cc1OC do in these assays?
FLuc modulator: -6%

What do the screens show for `O=C(CCNC(=O)C1CCN(S(=O)(=O)c2ccc(F)cc2)CC1)NCc1cccc(Cl)c1`?
ELG1 genotox: -2%; NPC1 prom act: 3%; FLuc modulator: 3%; Rab9 promoter act: 1%; ELG1 DNA repair: 1%

Results for CCOc1ccc(NC(=O)Nc2ccc3snnc3c2)cc1 ?
SMN2 splice up: 13%; FLuc modulator: -3%

How did CC(C)c1cnc2c(c1SCC(=O)NCc1ccccc1)c(=O)n(C)c(=O)n2C do in these assays?
FLuc modulator: -7%

What do the screens show for `O=C(Nc1nc(-c2ccc(Br)cc2)ns1)c1ccc(F)cc1`?
FLuc modulator: -8%

Results for O=C(COc1ccccc1Cl)Nc1nc(-c2cccs2)cs1 ?
ELG1 genotox: -1%; NPC1 prom act: -2%; SMN2 splice up: -3%; FLuc modulator: 17µM*; Rab9 promoter act: 1%; ELG1 DNA repair: 21%

What do the screens show for `C(=N\NCc1ccccc1)/c1ccc2ncccc2c1`?
ELG1 genotox: 2.6µM*; NPC1 prom act: 1.1µM*; FLuc modulator: 4.3µM*; Rab9 promoter act: 1.6µM*; ELG1 DNA repair: inconclusive

Results for COc1ccc(-c2csc(NC(=S)NC(=O)c3cccs3)n2)cc1OC ?
ELG1 genotox: -9%; NPC1 prom act: -3%; SMN2 splice up: -8%; FLuc modulator: inconclusive; Rab9 promoter act: -5%; ELG1 DNA repair: 21µM*

Results for CC(C)COc1ccc(Nc2ncnc3ccc(Br)cc23)cc1 ?
SMN2 splice up: -1%; FLuc modulator: -9%

How did COc1ccc(C(=O)Oc2cccc(Nc3ncnc4ccccc34)c2)cc1OC do in these assays?
ELG1 genotox: -9%; NPC1 prom act: -6%; SMN2 splice up: -18%; FLuc modulator: inconclusive; Rab9 promoter act: -2%; ELG1 DNA repair: 16µM*

Results for Cn1c2ccccc2c(=O)c2ccc(C#CC3(N)CCCCC3)cc21 ?
ELG1 genotox: 7.3µM*; NPC1 prom act: 4µM*; FLuc modulator: 6.7µM*; Rab9 promoter act: 2µM*; ELG1 DNA repair: inconclusive

Results for Cc1ccccc1OCC(=O)Nc1nc2ccccc2[nH]1 ?
ELG1 genotox: 24%; NPC1 prom act: inconclusive; SMN2 splice up: 18µM*; FLuc modulator: 3.4µM*; Rab9 promoter act: 2.2µM*; ELG1 DNA repair: inconclusive

What do the screens show for `NS(=O)(=O)c1cccc(NS(=O)(=O)c2ccc3ccccc3c2)c1`?
ELG1 genotox: -5%; NPC1 prom act: 2%; FLuc modulator: 4%; Rab9 promoter act: -5%; ELG1 DNA repair: 9%

Results for CC(=O)N1N=C(c2cccnc2)OC1c1ccc(C(C)C)cc1 (stereo not drawn) ?
ELG1 genotox: 10%; NPC1 prom act: -2%; SMN2 splice up: 10%; FLuc modulator: inconclusive; Rab9 promoter act: -8%; ELG1 DNA repair: 24%

What do the screens show for `COc1ccc(Nc2nc(CN3CCOCC3)nc3sc4c(c23)CCC(C)C4)cc1OC` (stereo not drawn)?
ELG1 genotox: 2%; NPC1 prom act: -7%; SMN2 splice up: 0%; FLuc modulator: -14%; Rab9 promoter act: 0%; ELG1 DNA repair: 6.5µM*
